Here are results for 62 compounds from PubChem BioAssay AID845 (Columbia University Molecular Screening Center, 2007).

About 390 (0.41%) of roughly 94,000 compounds were called active. The entries come from a sample that favours actives as a whole. A number with no mark means an inactive call.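 The calls were made as follows: active = cell count reduction more than 3 SD above the screen-wide mean (cut at about 70% in these data); inactive = the rest.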

The assay is described as follows: cytotoxicity in IL-1B stimulated HUVEC, primary screen, cytotoxicity control for IL-1B NFkB translocation project, imaging, Hoechst nuclear count, IL-1B stimulus (AID 845).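 Also: normalized per plate to untreated control cells as the no-loss baseline.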 Particulars: HUVEC cell count loss, at 2 µM, hits give high values.
Take `COCCCNC(=O)CN1CCN(Cc2ccccc2Cl)C1=O`: the cell count reduction was -10.5%.

For `CC1CCCCN1S(=O)(=O)c1ccc(C(=O)Nc2nnc(-c3cccs3)o2)cc1` (configuration not stated), the cell count reduction was -4.4%.

Consider `COc1cccc(/C=N\Nc2nncc(-c3ccccc3)n2)c1`, for which the cell count reduction was 13.5%.

In the case of `CCOC(=O)C1(S(=O)(=O)c2ccc(Cl)cc2)CCN(Cc2ccccc2)CC1`, the cell count reduction was -78.7%.

Turning to `COc1c(Cl)cc(C(=O)Nc2ccc(Cl)cn2)cc1Cl`, the cell count reduction is -4.5%.

In the case of `O=C(c1ccccc1-c1ccccc1)N1CCOCC1`, the cell count reduction was -0.4%.

On to `CCc1c(O)nc(SCC(=O)Nc2ccccc2)n(C(C)CC)c1=O` (configuration not stated), for which the cell count reduction was -2.8%.

Take `O=C(CNS(=O)(=O)c1ccc(Br)s1)N1CCN(C(=O)c2ccco2)CC1`: the cell count reduction is 15.9%.

As to `O=C(CN1CCCCCC1)N1c2ccccc2Sc2ccc(C(F)(F)F)cc21`, the cell count reduction is -33.3%.

`CNC(=S)N1N=C(c2ccccc2)CC1c1ccc(Br)cc1` (configuration not stated): the cell count reduction is -18.6%.

Regarding `O=C(CNC(=O)Cc1ccccc1)NCC(=O)OCC(=O)c1ccccc1Cl`, the cell count reduction is -68.8%.

`CC/C(O)=N\S(=O)(=O)c1ccc(N=NN(C)C)cc1`: the cell count reduction was -5.3%.

On to `CCCNC(=O)N1CCN(C(=O)NCCC)CC1`, for which the cell count reduction was 4.6%.

With `O=c1[nH]n(-c2cccc(Cl)c2)c2ncccc12`, the cell count reduction was -27.9%.

Regarding `Cc1cc(OC(=O)c2c(Cl)cccc2Cl)nc(C)n1`, the cell count reduction is 31.7%.

For `COc1ccc(-c2cc(C(=O)n3cnc4ccccc43)c3ccccc3n2)cc1`, the cell count reduction was -10%.

`CCCC(=O)Nc1nc2ccc(NC(=O)c3cccnc3)cc2s1`: the cell count reduction is -12.3%.

For `C/C=C/C(=O)Nc1nnc(C(C)C)s1`, the cell count reduction was 7.2%.

Take `COc1cc(C)nc(N2CCCC(C(=O)NCC(C)C)C2)n1` (configuration not stated): the cell count reduction was -46.9%.

On to `CCCC(=O)C1=C(N(C)c2ccccc2)CC(C)(C)C(C(=O)OC)C1=O` (configuration not stated), for which the cell count reduction is 87.1% (active).

For the compound `CCc1cccc(C)c1N(C(=O)Cn1c(CO)nc2ccccc21)C(C)COC` (configuration not stated), the cell count reduction was -7.6%.

On to `Cc1c(C(=O)NCc2ccccc2)cnn1-c1ccccc1`, for which the cell count reduction was -8.5%.

As to `Cc1ccc(Nc2nnc(SCc3ccccc3)s2)cc1`, the cell count reduction is 22.5%.

Consider `COc1ccc(Oc2coc3cc(OC(=O)c4cncc(Br)c4)ccc3c2=O)cc1`, for which the cell count reduction was 17.2%.

As to `O=C(O)CCCCc1nc2ccccc2s1`, the cell count reduction was 0.3%.

For the compound `N#C/C(=C1/CCCN1)c1ccccn1`, the cell count reduction was 23%.

`CCOC(=O)COc1cc(OCC(=O)OCC)c2c(=O)cc(-c3ccccc3)oc2c1`: the cell count reduction was 7.8%.

Turning to `Cc1cccc(N(CC(=O)N2CCOCC2)S(C)(=O)=O)c1`, the cell count reduction was -61.2%.

In the case of `Cc1nnc(SCC(=O)NC2CCCC2)s1`, the cell count reduction is 22.6%.

For the compound `O=C(NCc1ccc(Cl)cc1)c1cc(=O)nc2sc(-c3ccccc3)nn12`, the cell count reduction is -3.6%.

As to `OC(CN1C2=NCCCN2c2ccccc21)c1ccc(Br)cc1` (configuration not stated), the cell count reduction is 8.9%.

For the compound `CC(C)CNS(=O)(=O)c1ccc(OCC(=O)Nc2ccc3c(c2)OCO3)c(Cl)c1`, the cell count reduction was -38.8%.

For `CC(C(=O)Nc1ccccc1-c1ccccc1)N1CCOCC1` (configuration not stated), the cell count reduction is 91.2% (active).

For `O=C1c2ccccc2C(=O)c2c1cccc2N1CCN(CCO)CC1`, the cell count reduction was -12.4%.

Take `Cc1ccc(O/C=C2\OC(=O)c3ccccc32)cc1`: the cell count reduction was -34.7%.

Consider `Cc1cc([N+](=O)[O-])c(N2CCC[C@@H]2C(=O)O)c([N+](=O)[O-])c1`, for which the cell count reduction is -39.6%.

Regarding `CN(C(=O)CSc1nc(C2CC2)nc2ccccc12)c1nc(-c2ccccc2)cs1`, the cell count reduction is 0.9%.

Turning to `CC(=O)c1cnn(-c2cc(Oc3ccc(F)cc3)ncn2)c1C`, the cell count reduction was -1.7%.

Regarding `COc1ccc(-c2cc(C(=O)NCc3ccco3)no2)cc1OC`, the cell count reduction is 3%.

As for `CCOC(=O)c1c(NC(=O)/C=C/c2ccco2)sc(C)c1C`, the cell count reduction is -43.8%.

On to `CSCCC(NC(=O)COc1ccccc1)C(=O)OCC(=O)c1cc2ccccc2o1` (configuration not stated), for which the cell count reduction is -13.3%.

`C=C(C)C(=O)Nc1cccc(C(C)=O)c1`: the cell count reduction is 1.7%.

For the compound `CCN(CC)S(=O)(=O)c1ccc(N2CCOCC2)c(C(=O)O)c1`, the cell count reduction is 5.3%.

As for `Cc1cc(Oc2ccccc2)nc(N2CCOCC2)n1`, the cell count reduction was -31.8%.

Consider `Cc1ccc(NC(=S)N/N=C2/CCCc3c(C)cc(C)cc32)cc1`, for which the cell count reduction is -6.1%.

With `Cc1ccc(OCC(=O)N2CCN(C(=O)c3cccnc3)CC2)cc1`, the cell count reduction is -38.8%.

On to `COc1ccc(/C=N\NC(=O)c2sc(N)nc2C)cc1OC`, for which the cell count reduction was -1.3%.

Consider `CCOc1ccccc1C1NC(=O)NC(C)=C1C(=O)OCc1ccco1` (configuration not stated), for which the cell count reduction was 4.9%.

As for `CC(=O)Nc1ccc(N2C(=O)C3C4CC(=O)C(c5ccccc54)C3C2=O)cc1` (configuration not stated), the cell count reduction is -15.5%.

With `Cc1ccc(-n2cc3ccc([N+](=O)[O-])cc3n2)cc1`, the cell count reduction was -52.5%.

`CC(Oc1ccc(Cl)cc1)c1ccnn1S(C)(=O)=O` (configuration not stated): the cell count reduction is 7.5%.

For `Cc1ccccc1OCC(=O)NCC(=O)OCC(=O)c1ccc2ccccc2c1`, the cell count reduction was 13%.

`O=c1c2ccccc2nc2n1C(CSc1ccc(F)cc1)CN2` (configuration not stated): the cell count reduction was -9.2%.

In the case of `Cc1cccc(C)c1NC(=O)c1ccc(CN2CCc3ccccc3C2)cc1`, the cell count reduction is -6.8%.

As to `COc1cccc(NC(=O)c2nn(C34CC5CC(CC(C5)C3)C4)cc2[N+](=O)[O-])c1`, the cell count reduction was -1.4%.

For the compound `CCCOC(=O)C1=C(C)NC2=C(C(=O)C(C(=O)OC)C(C)C2)C1c1ccc(N(C)C)cc1` (configuration not stated), the cell count reduction is -20.9%.

Consider `COc1cc(/C=N/NC(=O)Nc2ccccc2)ccc1OCCOc1ccccc1C`, for which the cell count reduction was 70% (active).

As to `CCCC(=O)C1CCN(Cc2ccccc2)CC1`, the cell count reduction was -26.8%.

For the compound `Nc1ccc(C(=O)OCC(=O)NC2CCCc3ccccc32)cc1[N+](=O)[O-]` (configuration not stated), the cell count reduction is -106%.

As for `COC(=O)c1cc(NC(=O)CC2C(=O)NCCN2C(=O)c2ccc(F)cc2)cc(C(=O)OC)c1` (configuration not stated), the cell count reduction is -3.7%.

Take `Cc1cc(C)c(OCC(=O)N/N=C/c2ccco2)c(C)c1`: the cell count reduction is 19.3%.

For the compound `CC(C)(C)c1nc2ccccc2c(=O)n1N1C(=O)c2ccccc2C1=O`, the cell count reduction was -11.3%.
